For seven molecules, Potency results are on record in PubChem BioAssay (NCATS).

Assay [1] can be described thus: qHTS for Inhibitors of Plasmodium falciparum (HB3) proliferation (AID 504318). Note: potency is the fitted concentration of half-maximal effect; nearly all actives have a fitted effect of over 60% in size. The gist of the method: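 Erythrocytes infected with P. falciparum line (0.3% parasitemia, 2.5% hematocrit final) incubated with compounds 72 h at 37 °C, 5% CO2; SYBR Green lysis buffer added, fluorescence read next day. Normalized to 0.29 uM artemisinin and DMSO.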
The target of assay [2] is DNA dC->dU-editing enzyme APOBEC-3G (Homo sapiens) (UniProt Q9HC16). Put plainly: qHTS for inhibitors of Vif-A3G interactions: Validation (AID 588379). The gist of the method:
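HeLa cells stably expressing Vif and A3G-eYFP, 700 cells/well, incubated overnight at 37 deg C, then exposed to compound overnight at 37 deg C. Inhibition of Vif-mediated degradation read as increased yellow fluorescence (Ex 488/Em 500-530) by laser-scanning cytometry.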
A general note: In qHTS, concentration-response curves come from the screen itself.

Assay [3] in a line: S16 Schwann cell viability assay (CellTiter-Glo assay) (AID 624031).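 Note: native untransfected S16 rat Schwann cells; nearly all actives have a fitted effect of over 70% in size.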 A digest of the protocol: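 Counter-screen for cytotoxicity: parental S16 rat Schwann cells lacking the PMP22 reporters, treated 24 h with compound, viability from cellular ATP by CellTiter-Glo luminescence, normalized to DMSO (0%) and no-cell wells.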
On the technique in general: ATP-based viability assays read luminescence as a measure of living cells.

Assay [4] can be described thus: S16 Schwann cell PMP22 intronic element beta-lactamase assay (AID 624044; calls by dose curve; note: nearly all actives have a fitted effect of over 15% in size). The gist of the method: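 Rat S16 Schwann cells with beta-Lac driven by a PMP22 intronic element, compound-treated 24 h at 37 °C. LiveBLAzer FRET B/G read: 460 nm normalized to potassium clavulanate vs DMSO; 535 nm FRET as viability; concentration-effect curves classified.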
A further assay has as its system CP215. The assay is described as follows: qHTS profiling for inhibitors of Plasmodium falciparum proliferation (AID 504749). Note: nearly all actives have a fitted effect of over 60% in size. The following applies: P. falciparum in erythrocytes, SYBR Green DNA, 72 h; series mostly up to 28.7 µM. A digest of the protocol: (§1)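 Three-day growth assay of blood-stage parasites in erythrocytes (0.3% parasitemia, 2.5% hematocrit) at 37 C, 5% CO2, quantified by SYBR Green DNA staining after overnight detergent lysis.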

The test system of another assay is CP256. The assay is described as above. The following applies: P. falciparum in erythrocytes, SYBR Green DNA, 72 h; series mostly up to 28.7 µM. The gist of the method:
as §1

The test system of the next assay is CP260. The description is as above. The following applies: P. falciparum in erythrocytes, SYBR Green DNA, 72 h; series mostly up to 28.7 µM. The gist of the method: as §1
The test system of the next assay is DIV14. The description is as above. The following applies: P. falciparum in erythrocytes, SYBR Green DNA, 72 h; series mostly up to 28.7 µM. The gist of the method:
as §1

The next assay deals with DIV17. The description is as above. The following applies: P. falciparum in erythrocytes, SYBR Green DNA, 72 h; series mostly up to 28.7 µM. A digest of the protocol: as §1
The next assay relates to GB4. The assay is described as above. The following applies: P. falciparum in erythrocytes, SYBR Green DNA, 72 h; series mostly up to 28.7 µM. A digest of the protocol:
as §1

A further assay concerns ICS. The description is as above. The following applies: P. falciparum in erythrocytes, SYBR Green DNA, 72 h; series mostly up to 28.7 µM. The gist of the method: as §1
The next assay deals with W2. The assay is described as above. The following applies: P. falciparum in erythrocytes, SYBR Green DNA, 72 h; series mostly up to 28.7 µM. The gist of the method: as §1
Assay [5] has as its target Luciferin 4-monooxygenase (Photinus pyralis) (UniProt P08659). The assay is described as follows: Biochemical firefly luciferase enzyme assay for NPC (AID 624030).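 Note: purified P. pyralis luciferase at 10 nM with luciferin and ATP substrate; nearly all actives have a fitted effect of over 70% in size.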 A digest of the protocol: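 Direct inhibition of firefly luciferase enzyme (10 nM final, 50 mM Tris Acetate) assessed by luminescence within 5 minutes. Percent activity scaled between DMSO and PTC124 positive control, with concentration-effect curves classified by fit quality and response.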

Results filed as inconclusive are left out. Activity calls are given as the source filed them. Unless noted, calls come from the whole dose curve; as a rule, active = well fitted curve in the direction sought with a large enough effect; inconclusive = small, poorly fitted or top-dose-only effect, or another doubt; inactive = no such curve, though single readings can be large; an effect the other way counts as inactive or inconclusive. Numbered stars: 1 amine (or outer) side, 2 acyl side, 3 side chain; on linkers, the order of the positions; unused ones are H or OH. Bridge positions count the residues as written; N and C are the ends. Square brackets hold non-standard residues; d marks the D form. Peptide text beside a SMILES is read from it. * marks the point of attachment. ξ: configuration not given here. ΔAla(Z-3-ureido) = NC(=O)N/C=C(\N)C(=O)O; X1 = NC1=NCCC(C(N[*:1])C(=O)[*:2])N1; ξβ3hOrn = NCCCC(N)CC(=O)*; Dap = NC[CH](N)C(=O)O

Chain of Luciferin 4-monooxygenase (Photinus pyralis) (P08659 whole entry, looked up): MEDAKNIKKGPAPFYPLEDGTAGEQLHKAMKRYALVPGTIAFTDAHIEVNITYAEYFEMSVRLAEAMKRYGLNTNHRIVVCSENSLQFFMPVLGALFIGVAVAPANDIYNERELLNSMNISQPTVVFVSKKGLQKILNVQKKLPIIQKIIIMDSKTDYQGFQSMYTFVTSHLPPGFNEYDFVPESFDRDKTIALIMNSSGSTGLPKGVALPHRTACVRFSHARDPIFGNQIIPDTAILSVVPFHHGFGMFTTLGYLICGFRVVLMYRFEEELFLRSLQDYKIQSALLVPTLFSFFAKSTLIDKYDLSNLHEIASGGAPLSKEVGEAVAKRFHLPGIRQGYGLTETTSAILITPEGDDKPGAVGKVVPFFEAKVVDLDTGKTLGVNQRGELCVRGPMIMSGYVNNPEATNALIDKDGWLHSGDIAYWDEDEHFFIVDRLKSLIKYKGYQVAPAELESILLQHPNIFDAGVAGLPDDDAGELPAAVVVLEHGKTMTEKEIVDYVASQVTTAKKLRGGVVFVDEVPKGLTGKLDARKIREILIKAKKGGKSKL
Chain of DNA dC->dU-editing enzyme APOBEC-3G (Homo sapiens) (Q9HC16 whole entry, looked up): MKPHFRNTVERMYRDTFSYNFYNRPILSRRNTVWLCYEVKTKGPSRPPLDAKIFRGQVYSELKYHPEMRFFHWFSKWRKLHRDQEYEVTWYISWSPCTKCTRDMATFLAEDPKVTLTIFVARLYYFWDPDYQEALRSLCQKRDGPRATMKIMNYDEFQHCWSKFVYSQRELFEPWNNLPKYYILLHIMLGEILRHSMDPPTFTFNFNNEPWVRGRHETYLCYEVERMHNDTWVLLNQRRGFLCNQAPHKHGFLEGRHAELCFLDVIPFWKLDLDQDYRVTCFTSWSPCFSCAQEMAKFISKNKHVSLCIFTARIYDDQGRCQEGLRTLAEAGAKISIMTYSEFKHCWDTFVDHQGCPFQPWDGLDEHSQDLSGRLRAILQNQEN

Consider `CC(C)Nc1oc(-c2ccccc2)nc1C=Cc1ccccc1`, for which the Potency in [1] is 1900 nM (active).

Turning to `COc1cc2c(C)c3c4c(cc(OC)c(OC)c4c2cc1OC)CCN3C`, in [2], the Potency result was “inactive”.

For `CCOC(=O)C(CS)NCCN[C@@H](CS)C(=O)OCC` (stereo not given in full), the Potency result (in [3]; in [4]; in the assay on CP215; with CP256; with CP260; in the assay with DIV14) was “inactive” throughout. Besides, the Potency entry with DIV17, with GB4, with ICS and with W2 was “inactive” in each case.

As to `CC(C)C(NC(=O)C(CC(=O)O)NC(=O)C(CCCCN)NC(=O)C(N)CCCN=C(N)N)C(=O)NC(Cc1ccc(O)cc1)C(=O)O` (stereo not given) (H-RKDVY-OH; configuration not given here), the Potency entry (in assay [5]; in assay [3]; in [4]; in the assay with CP215; in the assay with CP256; in the assay with DIV14) was “inactive” each time. Besides, the Potency result in the assay on DIV17, with GB4, with ICS and with W2 was “inactive” throughout.

`O=C(/C=C/c1ccc(O)cc1)c1cccs1`: in assay [2], the Potency result is “inactive”.

Take `NC(=O)CCC1NC(=O)C(Cc2ccccc2)NC(=O)C(Cc2ccc(O)cc2)NC(=O)CCSSCC(C(=O)N2CCCC2C(=O)NC(CCCN=C(N)N)C(=O)NCC(N)=O)NC(=O)C(CC(N)=O)NC1=O` (stereo not given): the Potency result (in assay [5]; in assay [3]; in assay [4]; in the assay on CP215; in the assay with CP256; in the assay with CP260) was “inactive” in each case. Besides, the Potency result in the assay on DIV14, in the assay with DIV17, with GB4, with ICS and with W2 was “inactive” each time.

With `NCCCC(N)CC(=O)NCC1NC(=O)C(CO)NC(=O)C(N)CNC(=O)C(C2CCN=C(N)N2)NC(=O)/C(=C/NC(N)=O)NC1=O` (stereo not drawn) (H-[Dap]S[Dap](ξβ3hOrn)[ΔAla(Z-3-ureido)][X1]; lactam 1-C; configuration not given here), the Potency result (in assay [5]; in [3]; in assay [4]; in the assay with CP215; in the assay with CP256; in the assay with CP260) was “inactive” throughout. The Potency result in the assay with DIV14, with DIV17, in the assay with GB4, with ICS and with W2 was “inactive” in each case.
